Results on 68 compounds are retold here after the antibiotic and cytotoxicity screens of Wong et al. (2023).

Each structure is given as a SMILES string. Hit rate of the full screen: of about 39,000 compounds, about 3,300 (8.5%) were called active. The sample as a whole holds a higher share of actives than the screen did.

The test has as its system HepG2. Nature of the test: cytotoxicity call (relative viability < 0.9). The following applies: 10 µM.
As for `Cc1ccc(-c2ccc3c(c2)O[C@@H](CN(C)C(=O)CN(C)C)[C@H](C)CN([C@@H](C)CO)S3(=O)=O)cc1`, the cytotoxicity call is “inactive”.

For `C[C@@H]1CN([C@@H](C)CO)C(=O)c2cccc(NC(=O)C3CCCCC3)c2O[C@H]1CN(C)C(=O)Nc1cccc2ccccc12`, the cytotoxicity call is “inactive”.

On to `O=c1cc(-c2ccc(O)cc2)oc2cc(O)cc(O)c12`, for which the cytotoxicity call is “inactive”.

On to `CS(C)(=O)=O`, for which the cytotoxicity call was “active”.

In the case of `N[C@@H](Cn1ccnc1)c1ccccc1`, the cytotoxicity call was “inactive”.

`COc1ccc(NC(=O)N(C)C[C@@H]2Oc3ccc(NC(=O)C4CC4)cc3CC(=O)N([C@@H](C)CO)C[C@H]2C)cc1`: the cytotoxicity call is “inactive”.

As for `CC(C)(C)c1ccc(C(=O)Nc2cccc(C(F)(F)F)c2)cc1`, the cytotoxicity call was “inactive”.

In the case of `Cc1ccc(S(=O)(=O)N2C[C@@H](O)COC[C@H]3O[C@H](CC(=O)NCc4ccc5c(c4)OCO5)CC[C@@H]32)cc1`, the cytotoxicity call is “inactive”.

On to `C[C@@H]1CN([C@H](C)CO)C(=O)c2cccc(NC(=O)Nc3cccc4ccccc34)c2O[C@H]1CN(C)C(=O)Nc1ccc2c(c1)OCO2`, for which the cytotoxicity call is “inactive”.

With `COc1ccc(CCN(C)CCCOc2ccc(S(=O)(=O)c3c(C(C)C)cn4ccccc34)cc2)cc1OC`, the cytotoxicity call is “active”.

In the case of `O=S(=O)(NCCCCN(C/C=C/c1ccccc1)C/C=C/c1ccccc1)c1cccc2cnccc12`, the cytotoxicity call is “inactive”.

`Cc1noc(C)c1S(=O)(=O)Nc1ccc2c(c1)C(=O)N([C@H](C)CO)C[C@H](C)[C@H](CN(C)Cc1ccc(C(F)(F)F)cc1)OCCCC[C@H](C)O2`: the cytotoxicity call was “inactive”.

Consider `C=C(C)C(=O)N1CCC=CC1=O`, for which the cytotoxicity call is “inactive”.

With `C[C@@H]1CN([C@H](C)CO)C(=O)Cc2cc(NC(=O)Nc3ccc(C(F)(F)F)cc3)ccc2O[C@H]1CN(C)Cc1ccncc1`, the cytotoxicity call was “inactive”.

Consider `CC(C)NC(=O)N(C)C[C@@H]1Oc2cc(C#Cc3ccccn3)ccc2S(=O)(=O)N([C@@H](C)CO)C[C@H]1C`, for which the cytotoxicity call was “inactive”.

Consider `C[C@@H]1CN([C@H](C)CO)C(=O)c2cc(C#Cc3ccccc3F)cnc2O[C@@H]1CN(C)S(=O)(=O)c1ccccc1`, for which the cytotoxicity call was “inactive”.

For the compound `CC(C)NC(=O)Nc1ccc2c(c1)CC(=O)N([C@@H](C)CO)C[C@H](C)[C@@H](CN(C)Cc1ccc3c(c1)OCO3)O2`, the cytotoxicity call is “inactive”.

For the compound `COc1ccc(S(=O)(=O)Nc2cccc3c2O[C@H](CN(C)S(=O)(=O)c2cccs2)[C@@H](C)CN([C@H](C)CO)C3=O)cc1`, the cytotoxicity call is “inactive”.

On to `C[C@H](CO)N1C[C@H](C)[C@@H](CN(C)Cc2ccc(C(=O)Nc3ccccc3N)cc2)Oc2ccc(NC(=O)Nc3ccc4c(c3)OCO4)cc2CC1=O`, for which the cytotoxicity call is “inactive”.

For `O=C(Nc1cccnc1)c1nc2ncccn2n1`, the cytotoxicity call is “inactive”.

With `CNC[C@H]1Oc2c(NS(=O)(=O)c3cn(C)cn3)cccc2C(=O)N([C@@H](C)CO)C[C@H]1C`, the cytotoxicity call was “inactive”.

Take `C[C@@H]1CN([C@@H](C)CO)C(=O)c2cc(NC(=O)Nc3ccc4c(c3)OCO4)ccc2O[C@@H](C)CCCCO[C@H]1CN(C)Cc1ccc(Cl)c(Cl)c1`: the cytotoxicity call was “inactive”.

As to `C1CCC(C(CC2CCCCN2)C2CCCCC2)CC1.O=C(O)C=CC(=O)O` (stereo not drawn), the cytotoxicity call is “active”.

Take `C[C@@H]1CN([C@H](C)CO)C(=O)c2cccc(NS(C)(=O)=O)c2O[C@@H]1CN(C)Cc1ccc(C(=O)Nc2ccccc2N)cc1`: the cytotoxicity call is “inactive”.

Regarding `C[C@H](CO)N1C[C@H](C)[C@@H](CN(C)Cc2ccc(C(=O)Nc3ccccc3N)cc2)Oc2c(NS(=O)(=O)c3ccc(Cl)cc3)cccc2C1=O`, the cytotoxicity call is “inactive”.

Consider `CC(C)NC(=O)N(C)C[C@H]1OCCCC[C@H](C)Oc2ccc(NC(=O)Nc3ccc(F)cc3)cc2C(=O)N([C@H](C)CO)C[C@@H]1C`, for which the cytotoxicity call was “inactive”.

Take `C[C@@H]1CN([C@H](C)CO)C(=O)c2cc(NC(=O)CCCCCC(=O)Nc3ccccc3N)ccc2O[C@H]1CN(C)Cc1ccccc1`: the cytotoxicity call was “inactive”.

For the compound `C[C@H](CO)N1C[C@H](C)[C@H](CN(C)Cc2ccc(C(=O)Nc3ccccc3N)cc2)Oc2ccc(NC(=O)Cc3cn(C)c4ccccc34)cc2CC1=O`, the cytotoxicity call is “active”.

As to `O=C(C[C@@H]1CC[C@H]2[C@@H](COC[C@@H](O)CN2C(=O)c2ccccc2)O1)NCCCN1CCOCC1`, the cytotoxicity call is “inactive”.

For the compound `CCC1OC(=O)CC(O)C(C)C(OC2OC(C)C(O)C(N(C)C)C2O)C(CCN2CC(C)CC(C)C2)CC(C)C(=O)C=CC(C)=CC1COC1OC(C)C(O)C(OC)C1OC` (stereo not drawn), the cytotoxicity call was “active”.

As to `O=C(O)[C@H]1CCS(=O)(=O)C1`, the cytotoxicity call was “inactive”.

On to `CC(=N)NCCCC[C@@H](N)C(=O)O`, for which the cytotoxicity call is “inactive”.

For the compound `C[C@H]1CN([C@@H](C)CO)C(=O)c2cc(NC(=O)Nc3ccc(F)cc3)ccc2O[C@@H]1CN(C)Cc1ccc(C(F)(F)F)cc1`, the cytotoxicity call was “inactive”.

Regarding `O=C(CN1CCOCC1)NCC[C@H]1CC[C@@H](NS(=O)(=O)c2ccc(Cl)cc2)[C@@H](CO)O1`, the cytotoxicity call is “inactive”.

`COc1ccc(NC(=O)Nc2ccc3c(c2)[C@@H]2C[C@@H](CC(=O)N4CCN(C)CC4)O[C@@H](CO)[C@@H]2O3)cc1`: the cytotoxicity call was “inactive”.

Turning to `Cc1ccc(S(=O)(=O)Nc2ccc3c(c2)C(=O)N([C@H](C)CO)C[C@H](C)[C@@H](CN(C)S(=O)(=O)c2ccc(F)cc2)OCCCC[C@H](C)O3)cc1`, the cytotoxicity call is “inactive”.

`CC(NCCc1ccc(O)cc1)C(O)c1ccc(O)cc1.Cl` (stereo not drawn): the cytotoxicity call was “inactive”.

Regarding `Cc1noc(C)c1NC(=O)N(C)C[C@H]1Oc2ncc(C#CCN(C)C)cc2C(=O)N([C@@H](C)CO)C[C@H]1C`, the cytotoxicity call was “inactive”.

With `C[C@@H]1CCCCO[C@H](CN(C)C(=O)Nc2cccc3ccccc23)[C@H](C)CN([C@H](C)CO)C(=O)c2cc(NS(=O)(=O)c3cn(C)cn3)ccc2O1`, the cytotoxicity call is “active”.

As to `CCCCN1CC=C[C@@]23O[C@@H]4C=CCCOC(=O)[C@@H]4[C@H]2C(=O)N([C@@H](C)CO)[C@@H]3C1=O`, the cytotoxicity call was “inactive”.

For `C[C@@H]1CN([C@H](C)CO)C(=O)c2cc(NS(=O)(=O)c3ccc(F)cc3)ccc2O[C@H]1CN(C)Cc1ccc(Cl)c(Cl)c1`, the cytotoxicity call is “inactive”.

Consider `Cn1ccnc1C(=O)N[C@@H]1CN(C(N)=O)[C@H]2CCCO[C@@H]12`, for which the cytotoxicity call is “inactive”.

As for `C[C@@H]1CCCCO[C@H](CN(C)Cc2ccccc2)[C@@H](C)CN([C@@H](C)CO)C(=O)c2cc(NC(=O)Cc3ccccc3)ccc2O1`, the cytotoxicity call was “active”.

As for `CC[C@@H](C)c1ccc(NC(=O)c2ccc(N(CC)CC)cc2)cc1`, the cytotoxicity call was “inactive”.

In the case of `Cc1noc(C)c1NC(=O)N(C)C[C@@H]1Oc2ccc(NS(=O)(=O)c3ccccc3)cc2C(=O)N([C@@H](C)CO)C[C@H]1C`, the cytotoxicity call was “inactive”.

As for `C[C@H]1CCCCO[C@@H](CN(C)Cc2ccncc2)[C@@H](C)CN([C@@H](C)CO)C(=O)c2cc(NC(=O)NC3CCCCC3)ccc2O1`, the cytotoxicity call is “inactive”.

With `C[C@H](CO)N1C[C@H](C)[C@H](CN(C)S(=O)(=O)c2ccc(Cl)cc2)OCc2ccccc2-c2c(n(C)c3ccccc23)C1=O`, the cytotoxicity call was “active”.

As to `COc1ccc(NC(=O)N(C)C[C@@H]2Oc3ccc(NS(C)(=O)=O)cc3CC(=O)N([C@H](C)CO)C[C@@H]2C)cc1`, the cytotoxicity call was “inactive”.

Take `C[C@H](CO)N1C[C@H](C)[C@@H](CN(C)Cc2ccc(C(F)(F)F)cc2)Oc2c(NC(=O)NC3CCCCC3)cccc2C1=O`: the cytotoxicity call is “inactive”.

For `C[C@H]1CN([C@@H](C)CO)C(=O)CCCn2nncc2CO[C@H]1CN(C)C(=O)c1ccc(N2CCN(C)CC2)cc1`, the cytotoxicity call is “inactive”.

On to `O=C1c2c(O)ccc(O)c2C(=O)c2c(NCCNCCO)ccc(NCCNCCO)c21`, for which the cytotoxicity call was “active”.

Regarding `C[C@H](CO)N1C[C@H](C)[C@@H](CN(C)Cc2ccc3c(c2)OCO3)Oc2ncc(C#CCN(C)C)cc2C1=O`, the cytotoxicity call is “inactive”.

As for `CNC(=O)[C@H]1C[C@H]2CCN(S(=O)(=O)N(C)C)C[C@H]2O1`, the cytotoxicity call is “inactive”.

Regarding `COC1C(O)CC(=O)OC(C)CC=CC=CC(OC2CCC(N(C)C)C(C)O2)C(C)CC(CC=O)C1OC1OC(C)C(OC2CC(C)(O)C(O)C(C)O2)C(N(C)C)C1O` (stereo not drawn), the cytotoxicity call was “active”.

Consider `C[C@H](CO)N1C[C@H](C)[C@@H](CN(C)Cc2ccc(C(F)(F)F)cc2)Oc2ccc(NC(=O)Nc3ccc(C(F)(F)F)cc3)cc2CC1=O`, for which the cytotoxicity call is “active”.

In the case of `C[C@H]1CN([C@@H](C)CO)C(=O)c2cc(C#CCc3ccccc3)cnc2O[C@H]1CN(C)CC1CCOCC1`, the cytotoxicity call was “inactive”.

As to `CC(C)(C)[S@](=O)N1Cc2cc(C(=O)NCc3ccncc3)nc(-c3cccc(-c4ccc(C#N)cc4)c3)c2[C@@H]1CCO`, the cytotoxicity call is “inactive”.

As for `C[C@@H]1CN([C@H](C)CO)C(=O)c2cc(NC(=O)CCCCCC(=O)Nc3ccccc3N)ccc2O[C@@H]1CN(C)S(C)(=O)=O`, the cytotoxicity call is “inactive”.

Consider `Cc1noc(C)c1NC(=O)N(C)C[C@H]1Oc2c(NC(=O)C3CCOCC3)cccc2C(=O)N([C@@H](C)CO)C[C@@H]1C`, for which the cytotoxicity call was “inactive”.

Take `O=C(CCCCCNC(=O)OCc1ccc(CO[C@@H]2C[C@H](c3csc4ccccc34)C=C(C(=O)N3CCN(Cc4ccccc4)CC3)O2)cc1)NO`: the cytotoxicity call was “inactive”.

For `COCC(=O)N1CC[C@]2(CC1)CN(Cc1cccc(c1)OC)[C@@H](CO)c1c2c2ccc(cc2n1C)OC`, the cytotoxicity call is “inactive”.

As for `C[C@H]1CN([C@@H](C)CO)C(=O)Cc2cc(NC(=O)Nc3cccc4ccccc34)ccc2O[C@@H]1CN(C)S(=O)(=O)c1ccc(Cl)cc1`, the cytotoxicity call is “inactive”.

As for `COc1ccc(CNC(=O)C[C@H]2C[C@@H]3c4cc(NS(=O)(=O)c5ccc(F)cc5)ccc4O[C@@H]3[C@H](CO)O2)cc1`, the cytotoxicity call was “inactive”.

For the compound `COc1ccc(CN(C)C[C@@H]2OCCCC[C@H](C)Oc3ccc(NC(=O)CCC(F)(F)F)cc3C(=O)N([C@H](C)CO)C[C@@H]2C)cc1`, the cytotoxicity call was “inactive”.

For `C[C@@H]1CN([C@H](C)CO)C(=O)Cc2cc(NC(=O)Cn3cnnn3)ccc2O[C@H]1CN(C)Cc1ccc(Oc2ccccc2)cc1`, the cytotoxicity call is “inactive”.

As for `Cc1noc(C)c1NC(=O)N(C)C[C@H]1OCCCC[C@H](C)Oc2ccc(NS(=O)(=O)c3ccccc3)cc2C(=O)N([C@@H](C)CO)C[C@@H]1C`, the cytotoxicity call was “inactive”.

Regarding `C[C@H](CO)N1C[C@H](C)[C@H](CN(C)Cc2ccc(Cl)c(Cl)c2)Oc2ccc(NC(=O)Nc3ccccc3)cc2C1=O`, the cytotoxicity call was “inactive”.

With `C[C@@H]1CCCCO[C@H](CN(C)S(=O)(=O)c2ccc(Cl)cc2)[C@H](C)CN([C@@H](C)CO)C(=O)c2cc(NC(=O)Nc3ccc(F)cc3)ccc2O1`, the cytotoxicity call was “inactive”.
